53 molecules from PubChem BioAssay AID771 (SRMLSC, 2007) can be followed below.

Molecules are shown by their SMILES. Hit rate of the full screen: of about 3,300 compounds, about 55 (2%) were called active.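 The calls were made as follows: active = growth inhibition above 90%, meaning viable cell count by imaging cut by more than 90% versus vehicle controls; inactive = growth inhibition below 90%.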 The sample as a whole holds a higher share of actives than the screen did.

The experiment is described as follows: HT29 colon tumor cell growth inhibition, primary screen, imaging, high content imaging, 48 h, CellTiter-Glo (AID 771).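 As to condensed nuclei: condensed means Hoechst nuclear area under control median minus 1.5 SD.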 As to conditions: HCS imaging cell count, at 10 µM, stronger effect = higher value; for condensed nuclei: measured here: percent cells with condensed nuclei.
Where [1] appears, read: measured here: ATP CellTiter-Glo viability inhibition.

In the case of `C=CCn1c(N)c(C(=O)OC(C)(C)C)c2nc3ccccc3nc21`, the growth inhibition was 56.4% (inactive) and the condensed nuclei amounted to 2.73%. The growth inhibition under setting [1] is 24.8%.

Turning to `CCN(CC)c1ccc2cc(C(=O)Nc3ccccn3)c(=O)oc2c1`, the growth inhibition is -58.4% (inactive) and the condensed nuclei worked out at 2.18%. In addition, the growth inhibition under setting [1] came to -2.93%.

On to `N#Cc1ccc(-c2ccc(OCC(O)Cn3nnc4ccccc43)cc2)cc1` (configuration not stated), for which the growth inhibition was 10.4% (inactive) and the condensed nuclei stood at 1.87%. Further, under setting [1], the growth inhibition was -1.94%.

As to `Brc1ccc2c(c1)CNc1c(ncnc1N1CCOCC1)O2`, the growth inhibition is 45.1% (inactive) and the condensed nuclei is 0.48%. Further, under setting [1], the growth inhibition is 12.2%.

On to `COC(=O)c1ccccc1OCc1cccc(C)n1`, for which the growth inhibition is 39.5% (inactive) and the condensed nuclei is 0.9%. For the same molecule, under setting [1], the growth inhibition worked out at 2.81%.

Turning to `CNCCC(Oc1ccc(C(F)(F)F)cc1)c1ccccc1` (configuration not stated), the growth inhibition is 98.6% (active) and the condensed nuclei came to 23.4%.

Turning to `CC1=C(C(=O)Nc2ccccc2)C(c2ccncc2)C(C#N)=C(SCC(=O)NC(C)C)N1` (configuration not stated), the growth inhibition was 38.7% (inactive) and the condensed nuclei turned out to be 1.77%. Besides, the growth inhibition under setting [1] was 0.29%.

Turning to `Fc1ccccc1-c1nc(NCCCN2CCOCC2)c2ccccc2n1`, the growth inhibition is 40% (inactive) and the condensed nuclei was 7.24%. Under setting [1], the growth inhibition amounted to 34.1%.

Turning to `CCOC(=O)NC(Nc1sc2c(c1C(=O)OC)CCN(C)C2)(C(F)(F)F)C(F)(F)F`, the growth inhibition is -25.9% (inactive) and the condensed nuclei came out at 2.15%. In addition, the growth inhibition under setting [1] was 15.4%.

`CCN(CC)c1ccc(-c2nn3c(-c4cccnc4)nnc3s2)cc1`: the growth inhibition was 90.1% (active) and the condensed nuclei amounted to 4.92%. In addition, under setting [1], the growth inhibition turned out to be 75%.

For the molecule `C/C(=N/n1cnnc1)c1cccnc1`, the growth inhibition was -50.9% (inactive) and the condensed nuclei was determined as 2.16%. The growth inhibition under setting [1] was -4.47%.

Regarding `Cn1cccc1/C=N/n1cnnc1`, the growth inhibition was 13.3% (inactive) and the condensed nuclei is 11%. For the same molecule, the growth inhibition under setting [1] is 0.83%.

Consider `C#CCSC1=C(C#N)C(c2cccs2)C(C(=O)OCC)=C(C)N1` (configuration not stated), for which the growth inhibition was -11.7% (inactive) and the condensed nuclei came out at 1.95%. Further, the growth inhibition under setting [1] was -5.67%.

Take `C[C@]12CC[C@@H]3c4ccc(O)cc4CC[C@H]3[C@@H]1CC[C@@H]2OC(=O)CCC(=O)O`: the growth inhibition was -33.9% (inactive) and the condensed nuclei is 0.84%.

On to `Clc1ccc2[nH]c3c(NCCN4CCOCC4)ncnc3c2c1`, for which the growth inhibition is 90.1% (active) and the condensed nuclei was determined as 8.91%. The growth inhibition under setting [1] stood at 74.8%.

Regarding `CC1CN(C2CCN(C(=O)COc3ccccc3)CC2)CC(C)O1` (configuration not stated), the growth inhibition is -1.5% (inactive) and the condensed nuclei was found to be 2.3%. In addition, the growth inhibition under setting [1] came to -3.33%.

On to `COCCOC(=O)C1=C(C)NC(SCC(=O)NC(C)(C)C)=C(C#N)C1c1ccco1` (configuration not stated), for which the growth inhibition is 34.7% (inactive) and the condensed nuclei was determined as 3.96%. In addition, the growth inhibition under setting [1] came out at -24.4%.

Regarding `CC(C)(C)C1CCC2(CC1)C(C#N)=C(SCC(=O)Nc1ccccc1)NC(=O)C2C#N` (configuration not stated), the growth inhibition is 91.4% (active) and the condensed nuclei is 2.13%. Under setting [1], the growth inhibition was 71.8%.

On to `COC(=O)c1ccc(Nc2cc(C)nc(-c3ccccc3O)n2)cc1`, for which the growth inhibition is 12.1% (inactive) and the condensed nuclei came to 10.7%. The growth inhibition under setting [1] was 23%.

`C=CCn1c(N)c(C(=O)Nc2ccccc2)c2nc3ccccc3nc21`: the growth inhibition was 90.9% (active) and the condensed nuclei is 18.1%. In addition, the growth inhibition under setting [1] was determined as 90.8%.

Regarding `COc1ccccc1Nc1ncnc2c1cnn2-c1cccc(C)c1`, the growth inhibition is 30.4% (inactive) and the condensed nuclei was determined as 2.98%. For the same molecule, under setting [1], the growth inhibition was determined as -0.29%.

Take `CCOc1cc2nc(-c3ccc(OC)c(OC)c3)nc(N3CCOCC3)c2cc1OC`: the growth inhibition is 97.2% (active) and the condensed nuclei was found to be 39.3%. Also, the growth inhibition under setting [1] was 90%.

With `COc1ccc(C(C)=O)cc1CSCCC(=O)O`, the growth inhibition is -39.8% (inactive) and the condensed nuclei was determined as 1.66%. In addition, the growth inhibition under setting [1] was determined as -10.3%.

As for `CCN1CCc2c(C#N)c(N3CCCCC3)nc(NCc3ccccc3)c2C1`, the growth inhibition was -17.2% (inactive) and the condensed nuclei was 3.42%. Further, the growth inhibition under setting [1] was determined as 20.2%.

`COCc1cc(=O)[nH]c(Nc2nc3ccccc3o2)n1`: the growth inhibition was 89.2% (inactive) and the condensed nuclei worked out at 2.5%. The growth inhibition under setting [1] worked out at 76.3%.

For the molecule `c1ccc2c(c1)[nH]c1c(N3CCSCC3)ncnc12`, the growth inhibition is 57.5% (inactive) and the condensed nuclei is 0.5%. Also, the growth inhibition under setting [1] was 9.84%.

As to `C(=N\n1cnnc1)/c1cccc(Oc2ccccc2)c1`, the growth inhibition was -29.2% (inactive) and the condensed nuclei was 2.95%. The growth inhibition under setting [1] was -4.38%.

For the molecule `CN(C)CCCN1c2ccccc2CCc2ccccc21`, the growth inhibition was -27.8% (inactive) and the condensed nuclei is 2.51%.

`N#CC1(c2ccccc2)CCC(=NO)CC1` (configuration not stated): the growth inhibition was -54.8% (inactive) and the condensed nuclei stood at 1.75%. For the same molecule, under setting [1], the growth inhibition was -7.61%.

In the case of `CCCc1[nH]nc2c1C(c1cccc(OC)c1)C(C#N)=C(N)O2` (configuration not stated), the growth inhibition was 55.3% (inactive) and the condensed nuclei came out at 16.6%. The growth inhibition under setting [1] is 9.76%.

With `CNCCCN1c2ccccc2CCc2ccccc21`, the growth inhibition is 95.8% (active) and the condensed nuclei is 13.8%.

Take `COC(=O)c1[nH]c(C)c(/C(O)=C2\C(=O)C(=O)N(CCN3CCOCC3)C2c2ccccc2OC)c1C` (configuration not stated): the growth inhibition is 15.6% (inactive) and the condensed nuclei was determined as 1.6%. For the same molecule, the growth inhibition under setting [1] came to 7.04%.

Regarding `CSc1ccc2c(c1)N(CCC1CCCCN1C)c1ccccc1S2` (configuration not stated), the growth inhibition is 8.58% (inactive) and the condensed nuclei came to 2.87%.

Regarding `CCOC(=O)c1ccccc1OCc1cc(/C=N/n2cncn2)ccc1OC`, the growth inhibition is 28.7% (inactive) and the condensed nuclei was determined as 3.97%. Further, the growth inhibition under setting [1] turned out to be 6.4%.

As to `N#CC1=C(N)NC(SCc2ccc(F)cc2)=C(C#N)C12CCCCC2`, the growth inhibition is 95.4% (active) and the condensed nuclei came to 27.3%. The growth inhibition under setting [1] came out at 69.3%.

For `Clc1ccc(-n2ncc3c(NCc4cccs4)ncnc32)cc1`, the growth inhibition was -9.4% (inactive) and the condensed nuclei is 3.73%. Moreover, under setting [1], the growth inhibition is -1.37%.

Take `CCn1nnc(C(=O)O)c1C(=O)O`: the growth inhibition was -4.1% (inactive) and the condensed nuclei stood at 2.3%. Besides, the growth inhibition under setting [1] stood at -5.53%.

In the case of `CCCc1nc(N2CCOCC2)c(C#N)c2c1CCCC2`, the growth inhibition was 24% (inactive) and the condensed nuclei was determined as 0.7%. Also, the growth inhibition under setting [1] was 6.89%.

In the case of `O=C(NCCCn1ccnc1)c1cccnc1`, the growth inhibition is -11.4% (inactive) and the condensed nuclei amounted to 2.67%. For the same molecule, under setting [1], the growth inhibition worked out at -30.1%.

As to `Cc1ccc2[nH]c3c(N4CCN(Cc5ccc6c(c5)OCO6)CC4)ncnc3c2c1`, the growth inhibition was 94.2% (active) and the condensed nuclei was 25.3%. Moreover, under setting [1], the growth inhibition was found to be 91.8%.

As to `C=CC(O)Cc1c(C)n[nH]c1C` (configuration not stated), the growth inhibition was -31.7% (inactive) and the condensed nuclei worked out at 2.84%. Besides, under setting [1], the growth inhibition is 7.27%.

In the case of `O=C(O)c1ccc(C2CCCCC2)cn1`, the growth inhibition is -17.2% (inactive) and the condensed nuclei was 0.69%. Under setting [1], the growth inhibition is -12.9%.

Turning to `OC(CCN1CCCC1)(c1ccccc1)C1CCCCC1` (configuration not stated), the growth inhibition is 57.7% (inactive) and the condensed nuclei turned out to be 7.95%.

Turning to `CCN(CC)CCNC(=O)c1ccccc1N`, the growth inhibition was 25.6% (inactive) and the condensed nuclei was 0.38%. Also, the growth inhibition under setting [1] was 4.22%.

As to `CCOc1ccc(-c2nn3c(-c4ccc(OC)cc4)nnc3s2)cc1`, the growth inhibition was 10.5% (inactive) and the condensed nuclei was found to be 2.81%. Besides, the growth inhibition under setting [1] was 4.54%.

Turning to `O=c1c(C=NCCCn2ccnc2)c(-c2ccccc2)[nH]n1-c1nc2ccccc2s1`, the growth inhibition was 1.39% (inactive) and the condensed nuclei was 3.29%. Besides, under setting [1], the growth inhibition was 1.73%.

For `CCSC1=C(C#N)C(c2cccs2)C(C(=O)OC)=C(C)N1` (configuration not stated), the growth inhibition was -14.9% (inactive) and the condensed nuclei came to 2.41%. Also, the growth inhibition under setting [1] came out at -4.48%.

In the case of `Fc1ccc2[nH]c3c(N4CCN(C5CCCCC5)CC4)ncnc3c2c1`, the growth inhibition is 94% (active) and the condensed nuclei was 10.8%. In addition, the growth inhibition under setting [1] is 85.4%.

Take `CCCOc1ccc(/C(O)=C2/C(=O)C(=O)N(CCCN3CCOCC3)C2c2ccncc2)cc1` (configuration not stated): the growth inhibition was -41.6% (inactive) and the condensed nuclei came to 2.83%. Under setting [1], the growth inhibition was -15.8%.

Turning to `CN(C)CC(O)COc1ccc(-c2ccc(C#N)cc2)cc1` (configuration not stated), the growth inhibition was 71.1% (inactive) and the condensed nuclei is 5.66%. The growth inhibition under setting [1] was 51.9%.

Consider `c1cncc(-c2nnc3sc(-c4ccco4)nn23)c1`, for which the growth inhibition is 28% (inactive) and the condensed nuclei was 21.4%. For the same molecule, the growth inhibition under setting [1] is 26.6%.

As to `CNCCCC12CCC(c3ccccc31)c1ccccc12`, the growth inhibition was 95% (active) and the condensed nuclei was 18.3%.

As to `CCNC(=O)Nn1c(C)nnc1C`, the growth inhibition was -8.98% (inactive) and the condensed nuclei stood at 1.64%. For the same molecule, under setting [1], the growth inhibition is -2.65%.
